The labels stand for the following.
B1: HHH_b1_08438_000000177_dldesign_0_cycle1_af2pred_0001 (protein)
chain: GGSGGSAEEEVEKLIEEAKNNPDKEKAEELLSRALKLADAAGNVDLRSKTMNALFDVLGGSGGSG
B2: HHH_b1_01197_000000280_dldesign_0_cycle1_af2pred_0001 (protein)
chain: GGSGGSGKSSEIDKLLNEVLKLGKEEEYLKIMSLKMDYLETGDEEIFKEAKELAKKVIGGSGGSG
B3: HHH_b2_07220_000000120_dldesign_0_cycle1_af2pred_0001 (protein)
chain: SGGSEESKKLVEETIKKAKKLVEEGNPLEAKILLRKTLLDLSELGDDEGFSKLSKFLDEIEGGSG
B4: HHH_b1_00135_000000286_dldesign_0_cycle1_af2pred_0001 (protein)
chain: SGGSLAVETAKEYLEMVKSYAEEGDKEEAQFFADIIKLLAESENNPELKKIYEEAKKIVEEGGSG
B5: HHH_b1_08653_000000138_dldesign_0_cycle1_af2pred_0001 (protein)
chain: GSGGSGASLAAEDILRAMRQFARAGKPEAVRDLAKKGIKIMTEAGRPDEAKRIEEELARLGGSGG
B6: HHH_b1_02099_000000008_dldesign_0_cycle1_af2pred_0001 (protein)
chain: SGGSMEELDECARLLNELAHAIEEGNKEKFEELYKKARELIEKLGDEALLKALDELEEAFYGGSG
B7: ac710d00df0a15e663fb636f306744b3_0001_1_000000013_dldesign_0_cycle1_af2pred_0001 (protein)
chain: GIRERAREMAKKHGVSDEELQPVIDLVEKMRAEGKSIEEIARELGEKLAETGNKAYACVLEALAE

For orientation: apparent Kd means the concentration giving half-maximal binding under the conditions of the assay.

Not all results are given here. The hit rate among all sequences tested is not known here. A number with no mark means an inactive call.

This assay has as its target Flpp3. Briefly: yeast display titration.
With B1, the apparent Kd was greater than 11.6 µM.
The figure for B2 is greater than 5.39 µM; for B3 it is greater than 4.46 µM.
The value for B4 was greater than 7.9 µM; that for B5 was greater than 134 µM.
Turning to B6, the apparent Kd was greater than 0.105 µM.
Consider B7, for which the apparent Kd was greater than 0.105 µM.

The values above are taken from publication PMC12723454.
